# Out of some 310,000 compounds screened, about 14,000 (4.5%) showed an effect of 50% or more. Effects have a minus sign here. Many of the other results were omitted from the sample, so strong results are more common in it than they were.
# Biological target: human ether-à-go-go-related gene (hERG) potassium channel (human, UniProt Q12809)
# Assay: primary screen, population patch clamp on CHO cells stably expressing hERG; higher = less effect of the substance
# 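Also: peak tail current of the secondary pulse compared with the same well before compound.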
# Sequence of human ether-à-go-go-related gene (hERG) potassium channel (Q12809 whole entry, looked up): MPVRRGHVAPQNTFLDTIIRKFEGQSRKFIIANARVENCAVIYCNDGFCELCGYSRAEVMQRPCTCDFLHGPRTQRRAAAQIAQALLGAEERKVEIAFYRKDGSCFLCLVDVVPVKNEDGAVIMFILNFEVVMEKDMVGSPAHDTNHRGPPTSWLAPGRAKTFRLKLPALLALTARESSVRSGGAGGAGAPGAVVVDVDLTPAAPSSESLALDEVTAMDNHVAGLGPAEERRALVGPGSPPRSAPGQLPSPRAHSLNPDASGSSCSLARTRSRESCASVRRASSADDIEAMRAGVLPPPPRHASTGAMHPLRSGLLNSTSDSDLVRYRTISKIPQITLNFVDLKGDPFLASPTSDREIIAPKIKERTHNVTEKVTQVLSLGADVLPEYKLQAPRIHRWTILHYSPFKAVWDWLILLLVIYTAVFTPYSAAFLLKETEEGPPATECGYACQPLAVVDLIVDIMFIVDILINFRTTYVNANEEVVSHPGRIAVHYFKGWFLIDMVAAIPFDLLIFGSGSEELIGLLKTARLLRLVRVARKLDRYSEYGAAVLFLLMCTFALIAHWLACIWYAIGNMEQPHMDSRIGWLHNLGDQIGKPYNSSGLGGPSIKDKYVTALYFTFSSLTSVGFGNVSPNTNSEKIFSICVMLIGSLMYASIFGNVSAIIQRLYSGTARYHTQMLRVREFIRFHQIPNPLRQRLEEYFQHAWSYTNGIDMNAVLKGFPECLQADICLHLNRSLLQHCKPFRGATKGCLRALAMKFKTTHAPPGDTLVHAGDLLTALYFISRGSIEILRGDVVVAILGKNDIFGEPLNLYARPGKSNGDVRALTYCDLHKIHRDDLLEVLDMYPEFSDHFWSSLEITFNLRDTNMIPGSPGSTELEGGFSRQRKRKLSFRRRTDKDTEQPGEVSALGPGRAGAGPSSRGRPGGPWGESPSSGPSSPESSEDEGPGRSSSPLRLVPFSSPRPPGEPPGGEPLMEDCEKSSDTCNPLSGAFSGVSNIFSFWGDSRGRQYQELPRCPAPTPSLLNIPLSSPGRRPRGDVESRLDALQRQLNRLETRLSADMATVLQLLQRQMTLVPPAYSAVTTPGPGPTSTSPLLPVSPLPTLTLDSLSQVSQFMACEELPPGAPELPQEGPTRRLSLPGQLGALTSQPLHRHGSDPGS
row,Structure (SMILES),"hERG current change (%, negative = inhibition) at 10uM [%]"
1,Cc1ccccc1C(=O)N1CCC(C(=O)NC(C)c2ccc(-n3ccnc3)cc2)CC1 (stereo not drawn),-23
2,COCCCNC(=O)c1sc2ncnc(N3CCc4ccccc4C3)c2c1C,-23.9
3,Cc1c(Cl)cccc1NC(=O)CSc1sc2c(O)cc(=O)[nH]c2c1C#N,-2.45
4,Cc1cc(NCCCn2ccnc2)n2nc(C)c(-c3ccccc3)c2n1,-72.8
5,COC(=O)c1sccc1NC(=O)c1csc2c1CCCC2,-10.9
6,CCc1cc(=O)oc2c(CNC(Cc3ccccc3)C(=O)O)c(O)ccc12 (stereo not drawn),9.3
7,O=C(CC1CCCCC1)Nc1ccccc1-c1ccccc1,6.47
8,O=C(NCc1ccco1)c1ccc(Cl)c(S(=O)(=O)N2CCc3ccccc32)c1,-20.6
9,Cc1nc(N2CCN(C(=O)c3cccs3)CC2)c2c3c(sc2n1)CCCC3,-63.8
10,O=C(CSc1nnc(-c2ccncc2)n1-c1ccc(Cl)cc1)NCc1cccs1,-15.3
11,COc1ccc2sc(-c3ccc(SC)cc3)c(C#CC(C)(C)O)c2c1,11.6
12,CC(C)CCC(CCNCc1ccccn1)c1ccc(Cl)cc1 (stereo not drawn),-80.4
13,CCS(=O)(=O)NCc1nnc2n1-c1ccc(Cl)cc1C(c1ccccc1)=NC2,12.6
14,C/C=C(\C)CN1CCC(n2nccc2NC(=O)CCOc2ccccc2)CC1,-31.5
15,Cc1cc(Nc2c(C)n(C)n(-c3ccccc3)c2=O)n2c(nc3ccccc32)c1C#N,-73.6
16,CCN(CC)C(=O)CC(c1ccc(N(C)C)cc1)c1c(O)cc(OC)cc1OC (stereo not drawn),18.7
17,O=C(Nc1ccccc1)C1=C[C@H](c2csc3ccccc23)C[C@H](OCCCCO)O1,-5.71
18,O=C(NCc1ccccn1)c1ccc(OC2CCN(Cc3ccc(F)cc3F)CC2)cc1,-25.9
19,COc1cccc(NC(=O)CSc2nc3ccccc3n2C)c1,-16.5

row,Structure (SMILES),"hERG current change (%, negative = inhibition) at 10uM [%]"
1,O=C(CCCn1cc([N+](=O)[O-])cn1)Nc1ccc2c(c1)OCO2,4.52
2,Nn1c(SCC(=O)Nc2ccc(S(N)(=O)=O)cc2)nnc1C(F)(F)F,0.037
3,CCc1nnc(NC(=O)c2sc3nc4c(cc3c2N)CCCCCC4)s1,4.75
4,COC(=O)CCN(C(=O)c1cc(OC)c(OC)c(OC)c1)c1ccccn1,6.81
5,CCc1noc(C)c1C(=O)Nc1cc(S(=O)(=O)N2CCOCC2)ccc1OC(C)C,-45.1
6,CCC1=NC(c2ccccc2OC)N(O)C1(C)C (stereo not drawn),15.9
7,O=C(NCCO)Nc1ccc(Cl)cc1,27.7
8,Cc1ccc(NC(=O)CC2SC(=NCC3CCCO3)NC2=O)cc1Cl (stereo not drawn),-3.57
9,CC(C)CC(C(=O)NC1CCCC1)N(Cc1cccs1)C(=O)c1snc(C(N)=O)c1N (stereo not drawn),-40.5
10,CC(=O)Nc1ccc(NC(=O)CSc2ccc3nnc(-c4ccccn4)n3n2)cc1,17.7
11,CCCc1cc(=O)oc2cc(C)cc(OC(C)C(=O)NCc3ccccn3)c12 (stereo not drawn),-8.3
12,CSc1ccccc1C(=O)Nc1cc2c(cc1C(=O)O)OCCCO2,18.2
13,COc1ccc(N2CCN(CC(=O)Nc3ccc(SC(F)F)cc3)CC2)cc1,-76.6
14,O=C(CSc1nnc(CNC(=O)c2cccs2)o1)Nc1ccc(Cl)cc1,-4.26
15,Cc1ncc(CN2CCCC(C(=O)Nc3ccc(-c4ccco4)cc3)C2)cn1 (stereo not drawn),-11.5
16,O=C(NCc1nc2ccccc2[nH]1)C1=C[C@@H](c2ccc(Br)cc2)C[C@@H](OCCCCO)O1,-65.9
17,O=C(O)/C=C1\NC(=O)c2ccccc21,17
18,COc1ccc(-n2cc(-c3ccccc3)c3c(NCCCN4CCOCC4)ncnc32)cc1,-65
19,Cc1sc(NC(=O)c2ccc(Br)s2)c(C(N)=O)c1C,17.5

row,Structure (SMILES),"hERG current change (%, negative = inhibition) at 10uM [%]"
1,CCOc1c2ccccc2nn1CCOC,5.42
2,COc1ccc(CNC(=O)COC(=O)c2ccc3ncsc3c2)cc1OC,14.5
3,COC(=O)c1cc(S(=O)(=O)NCC2CCN(Cc3ccc(F)cc3)CC2)cn1C,-19.6
4,Cc1ccc(Cn2ccc(NC(=O)c3cc(-c4ccc(Cl)cc4)on3)n2)cc1,17.3
5,CC(=O)Nc1ccc(NC(=O)CSc2nnc(-c3cccnc3)o2)cc1,7.42
6,CCOC(=O)N1CCN(C(=O)COc2cccc3c2CCN(Cc2cccc(C)c2)C3=O)CC1,-53.6
7,O=S(=O)(Nc1ccc2c(c1)nc1n2CCN(Cc2ccccc2)C1)c1ccccc1,-40.1
8,CCOC(=O)C1CCN(S(=O)(=O)c2ccc3oc(=O)ccc3c2)CC1,-77
9,CCN1CCN(c2ncc(C(=O)Nc3ccccc3C(=O)OC)c3ccccc23)CC1,-47.2
10,O=C1CSC(c2ccncc2)N1Cc1ccc(F)cc1 (stereo not drawn),1.53
11,CN(c1ccc(C(=O)N2CCOCC2)cc1)S(=O)(=O)c1ccc(Cl)cc1,-34.2
12,CCC(=O)Nc1ccccc1C(=O)OCC(=O)c1ccccc1,-28.1
13,CC(C)Sc1cc(N2CCCC2)nc(-c2ccccc2)n1,-5.24
14,Cc1nc(-c2nc(-c3c(C(=O)NNC(=O)c4ccc(Cl)cc4)noc3C)cs2)cs1,-35.1
15,CCOCC(=O)Nc1c(C(=O)OCC)oc2ccccc12,-11.1
16,CCn1c(SCC(=O)Nc2ccc3c(c2)OCO3)nc2c1c(=O)n(C)c(=O)n2C,-0.539
17,FC(F)(F)c1cc(-c2cccs2)nc(-n2cc(Cl)cn2)n1,0.253
18,CCCc1nnc(SCC(=O)N2CCCC2)n1Cc1ccco1,1.2
19,CCCCN(C)Cc1c(C)[nH]c2ccccc2c1=O,-2.26

# — PMC4336329 (PLoS ONE, 2015)
